A short description of assay [1]: ATG_GRE_CIS: Attagene CIS-FACTORIAL HepG2 Assay for human Glucocorticoid Response Elements (GRE) (AID 2282947). As to conditions: HepG2 GRE cis-reporter, Attagene multiplex mRNA; actives raise or lower the signal. The method in brief:
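HepG2 cells transiently transfected with multiple cis-promoter reporter units measure endogenous TF activity; 24 h compound exposure. Reporter mRNA quantified by RT-PCR, FAM labelling, HpaI digestion and capillary electrophoresis; bidirectional fit vs DMSO baseline.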

A short description of assay [2]: ATG_ISRE_CIS: Attagene CIS-FACTORIAL HepG2 Assay for human Interferon Regulatory Factor 1 (IRF1) binding to an Interferon-Stimulated Response Element (ISRE) (AID 2282948). Conditions: HepG2 ISRE cis-reporter (Attagene), mRNA transcription readout; actives raise or lower the signal. The method in brief:
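Quantitation relies on labelled RT-PCR fragments separated by capillary electrophoresis. Human HepG2 cells bearing cis-promoter reporter constructs were treated 24 h; DMSO served as baseline for bidirectional fitting.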

Assay [3] in a line: ATG_M_32_CIS: Attagene CIS-FACTORIAL HepG2 Assay for M32 Transcription Factor (Internal Marker) (AID 2282949).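 Also: background control marker of the multiplexed CIS panel rather than a real target.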 Conditions: HepG2 Attagene cis-factorial M32 reporter, mRNA; actives raise or lower the signal. The method in brief: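 Following 24 h chemical exposure of HepG2 cells transiently expressing cis-promoter reporter constructs, reporter transcript levels were determined by RT-PCR with fluorescent labelling and capillary electrophoresis, then fitted bidirectionally against DMSO.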

A short description of assay [4]: ATG_M_06_CIS: Attagene CIS-FACTORIAL HepG2 Assay for M06 Transcription Factor (Internal Marker) (AID 2282950). As to conditions: HepG2 Attagene CIS-FACTORIAL M06 internal marker reporter; actives raise or lower the signal. The method in brief:
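Terse: HepG2, transient MRTU transfection (FuGene 6), 24 h dosing; total RNA, oligo(dT) RT, PCR, FAM label, HpaI cut, capillary electrophoresis; bidirectional fit vs DMSO baseline; background-control endpoint.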

The target in assay [5] is Hypoxia-inducible factor 1-alpha (Homo sapiens) (UniProt Q16665). Briefly: ATG_HIF1a_CIS: Attagene CIS-FACTORIAL HepG2 Assay for human Hypoxia Inducible Factor 1 (HIF1A) (AID 2282951). As to conditions: HepG2 Attagene cis-factorial HIF1a reporter transcription; actives raise or lower the signal. The gist of the method:
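HepG2, transient cis-reporter library, 24 h dosing. RNA → RT (oligo dT) → PCR → 6-FAM primer extension → HpaI → CE. Bidirectional curve fit vs DMSO.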

In assay [6] the target is Hepatocyte nuclear factor 6 (Homo sapiens) (UniProt Q9UBC0). Briefly: ATG_HNF6_CIS: Attagene CIS-FACTORIAL HepG2 Assay for human Hepatocyte Nuclear Factor 6 (HNF6) (AID 2282952). Conditions: HepG2 Attagene cis-factorial HNF6 reporter transcription; actives raise or lower the signal. The method in brief: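 Multiplexed mRNA reporter assay in transfected HepG2; 24 h dosing; RT-PCR plus capillary electrophoresis fluorescence; DMSO-referenced bidirectional curve fitting.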
Chain of Hepatocyte nuclear factor 6 (Homo sapiens) (Q9UBC0 whole entry, looked up): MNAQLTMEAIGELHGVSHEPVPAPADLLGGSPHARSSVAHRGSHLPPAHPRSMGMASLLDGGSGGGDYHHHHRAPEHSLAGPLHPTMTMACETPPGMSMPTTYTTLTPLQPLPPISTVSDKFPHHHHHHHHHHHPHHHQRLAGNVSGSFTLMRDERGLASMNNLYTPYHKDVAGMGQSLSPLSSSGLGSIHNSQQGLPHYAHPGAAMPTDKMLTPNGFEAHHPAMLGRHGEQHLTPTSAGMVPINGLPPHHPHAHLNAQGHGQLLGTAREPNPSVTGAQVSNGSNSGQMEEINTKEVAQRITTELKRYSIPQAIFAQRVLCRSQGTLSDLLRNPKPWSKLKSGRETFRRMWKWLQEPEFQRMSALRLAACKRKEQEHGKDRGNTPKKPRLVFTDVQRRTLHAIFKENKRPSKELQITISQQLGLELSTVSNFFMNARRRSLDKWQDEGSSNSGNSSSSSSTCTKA

The target of assay [7] is Heat shock factor protein 1 (Homo sapiens) (UniProt Q00613). The experiment in a line: ATG_HSE_CIS: Attagene CIS-FACTORIAL HepG2 Assay for human Heat Shock Transcription Factor 1 (HSE) (AID 2282953). Conditions: HepG2 HSE cis-reporter, Attagene RNA transcription; actives raise or lower the signal. The method in brief: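 Read-out: fluorescence of reporter-specific RT-PCR fragments separated by capillary electrophoresis. HepG2 carrying transfected cis-element reporter units; 24 h dosing; activity fitted in both directions relative to DMSO baseline.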
Chain of Heat shock factor protein 1 (Homo sapiens) (Q00613 whole entry, looked up, the tested form may be a part): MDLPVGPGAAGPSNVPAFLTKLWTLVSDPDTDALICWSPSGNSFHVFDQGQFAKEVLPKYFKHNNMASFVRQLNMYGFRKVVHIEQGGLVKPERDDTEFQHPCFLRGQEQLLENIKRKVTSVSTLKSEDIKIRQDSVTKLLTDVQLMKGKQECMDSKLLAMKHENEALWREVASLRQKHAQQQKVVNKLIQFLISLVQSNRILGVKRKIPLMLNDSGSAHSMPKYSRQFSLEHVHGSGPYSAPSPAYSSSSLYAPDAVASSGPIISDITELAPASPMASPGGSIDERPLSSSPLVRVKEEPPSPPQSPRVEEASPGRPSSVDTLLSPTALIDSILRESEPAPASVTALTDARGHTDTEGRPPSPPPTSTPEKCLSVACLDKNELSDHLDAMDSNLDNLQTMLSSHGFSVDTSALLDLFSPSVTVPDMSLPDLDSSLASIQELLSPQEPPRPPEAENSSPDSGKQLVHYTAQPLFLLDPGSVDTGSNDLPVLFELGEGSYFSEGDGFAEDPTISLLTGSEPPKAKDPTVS

A short description of assay [8]: ATG_MRE_CIS: Attagene CIS-FACTORIAL HepG2 Assay for human Metal Responsive Element (MRE) (AID 2282954). Conditions: HepG2 MRE cis-reporter transcription, Attagene multiplex; actives raise or lower the signal. The gist of the method:
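HepG2 cells transiently transfected with multiple cis-element reporter units measure endogenous MTF1-driven transcription. After 24 h compound exposure, reporter mRNA is quantified by RT-PCR with 6-FAM labelling, HpaI digestion and capillary electrophoresis; bidirectional fits versus DMSO.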

Assay [9] can be described thus: ATG_PBREM_CIS: Attagene CIS-FACTORIAL HepG2 Assay for human Phenobarbital-responsive Enhancer Module (PBREM) (AID 2282955). As to conditions: HepG2 PBREM cis-reporter, Attagene multiplexed transcription; actives raise or lower the signal. The gist of the method:
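HepG2, transient MRTU transfection, 24 h dosing; RNA → oligo(dT) RT → PCR → 6-FAM extension → HpaI → CE. Bidirectional fit vs DMSO.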

Assay [10] addresses Paired box protein Pax-6 (Homo sapiens) (UniProt P26367). The experiment in a line: ATG_Pax6_CIS: Attagene CIS-FACTORIAL HepG2 Assay for human Paired Box 6 (PAX6) (AID 2282956). As to conditions: HepG2 CIS-FACTORIAL PAX6 reporter transcription, RNA readout; actives raise or lower the signal. The method in brief: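 After twenty-four hours of chemical exposure, transfected HepG2 cells are harvested for RNA. Cis-promoter reporter transcripts are amplified, fluorescently labelled and sized by capillary electrophoresis, with gain and loss of signal scored against DMSO.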

Assay [11] in a line: ATG_PXRE_CIS: Attagene CIS-FACTORIAL HepG2 Assay for human Pregnane X Receptor Element (PXRE) (AID 2282957). As to conditions: HepG2 Attagene CIS-FACTORIAL PXRE reporter, mRNA; actives raise or lower the signal. The gist of the method:
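Cells: HepG2, transiently transfected reporter units under cis promoter control. Exposure: 24 h. Detection: reporter mRNA via RT-PCR/CE fluorescence; bidirectional fitting, DMSO-referenced.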

Assay [12] in a line: ATG_PPRE_CIS: Attagene CIS-FACTORIAL HepG2 Assay for human Peroxisome Proliferator-activated Response Element (PPRE) (AID 2282958). As to conditions: HepG2 PPRE cis-element reporter, Attagene transcription factor profiling; actives raise or lower the signal. The method in brief: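 Transcript-level reporter induction in transfected HepG2 cells after 24 h chemical exposure, quantified by fluorescence from RT-PCR products separated by capillary electrophoresis.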

The nature of assay [13]: ATG_RORE_CIS: Attagene CIS-FACTORIAL HepG2 Assay for human RAR-related Orphan Receptor Element (RORE) (AID 2282959). As to conditions: HepG2 Attagene cis-factorial RORE reporter, mRNA; actives raise or lower the signal. The method in brief: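 Multiplexed reporter assay measuring mRNA induction from a cis promoter element in transiently transfected HepG2 cells after 24 h treatment. Detection via RT-PCR and capillary electrophoresis fluorescence; DMSO serves as baseline.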

Assay [14] is described as follows: ATG_Sox_CIS: Attagene CIS-FACTORIAL HepG2 Assay for human SRY-box transcription factor (SOX) (AID 2282960). Conditions: HepG2 Attagene cis-factorial SOX reporter, mRNA; actives raise or lower the signal. The gist of the method:
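Cells were transfected with reporter constructs under cis-regulatory promoters, then exposed to chemicals for 24 h. Reporter transcripts were quantified by fluorescence after RT-PCR and capillary electrophoresis; activity was fitted in both directions against DMSO.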

Assay [15] has as its target Transcription factor Sp1 (Homo sapiens) (UniProt P08047). Briefly: ATG_Sp1_CIS: Attagene CIS-FACTORIAL HepG2 Assay for human Specificity Protein 1 (Sp1) (AID 2282961). Conditions: HepG2 Sp1 cis-reporter transcription, actives raise or lower the signal. The gist of the method:
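Measures mRNA induction of an Sp1-linked reporter in HepG2 cells 24 h post-dosing. Multiplexed reporters read by RT-PCR and capillary electrophoresis; DMSO serves as negative control and baseline.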

The nature of assay [16]: ATG_SREBP_CIS: Attagene CIS-FACTORIAL HepG2 Assay for human Sterol Regulatory Element Binding (SREBP) (AID 2282962). Conditions: HepG2 Attagene cis-factorial SREBP reporter, mRNA; actives raise or lower the signal. The method in brief:
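Twenty-four hours after chemical dosing of transfected HepG2 cultures, reporter RNA was converted to cDNA, amplified, end-labelled with 6-FAM and resolved by capillary electrophoresis. Responses were fitted relative to DMSO.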

Assay [17] concerns the target Signal transducer and activator of transcription 3 (Homo sapiens) (UniProt P40763). The experiment in a line: ATG_STAT3_CIS: Attagene CIS-FACTORIAL HepG2 Assay for human Signal Transducer and Activator of Transcription 3 (STAT3) (AID 2282963). As to conditions: HepG2, Attagene cis-factorial STAT3 reporter transcription; actives raise or lower the signal. The method in brief: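 HepG2 cells transiently transfected with cis-element-driven multiple reporter transcription units; after 24 h chemical exposure, reporter mRNA measured by RT-PCR, 6-FAM primer-extension labelling, HpaI digestion and capillary electrophoresis. Bidirectional fitting versus DMSO baseline.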

Assay [18] can be described thus: ATG_TA_CIS: Attagene CIS-FACTORIAL HepG2 Assay for human TA Basal Promoter (AID 2282964). Conditions: HepG2 Attagene CIS-factorial TA basal promoter reporter; actives raise or lower the signal. The method in brief:
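Transfected HepG2, 24 h compound exposure; RNA → RT-PCR → FAM primer extension → HpaI cut → CE fluorescence. Gain/loss-of-signal fitted against DMSO negative control. Background-control readout.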

Assay [19] in a line: ATG_TCF_b_cat_CIS: Attagene CIS-FACTORIAL HepG2 Assay for human T-Cell-Factor with beta-catenin (TCF/b-cat) (AID 2282965). As to conditions: HepG2 TCF/beta-catenin cis-reporter transcription, actives raise or lower the signal. The method in brief:
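HepG2 cells transiently transfected with multiple cis-promoter-regulated reporter transcription units, so endogenous transcription factor activity is measured. Reporter mRNA read 24 hours after dosing by RT-PCR, fluorescent labelling and capillary electrophoresis; bidirectional fitting against DMSO.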

For assay [20], the target named is Bile acid receptor (Homo sapiens) (UniProt Q96RI1). Briefly: ATG_IR1_CIS: Attagene CIS-FACTORIAL HepG2 Assay for human Nuclear Receptor Subfamily 1 Group H Member 4 (NR1H4), IR1 submotif (AID 2282946). As to conditions: IR1 reporter transcription, actives raise or lower the signal. The gist of the method:
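Transient MRTU transfection, HepG2; 24 h dosing; RNA → RT-PCR → 6-FAM primer extension → HpaI digest → capillary electrophoresis fluorescence. Gain/loss of signal fitted relative to DMSO.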

Calls of active or inactive are those of the source. The calls were made as follows: active = hit-call score of the fitted dose curve at least 0.9, where 1 is the maximum; inactive = score below 0.9.

Chain of Paired box protein Pax-6 (Homo sapiens) (P26367 whole entry, looked up): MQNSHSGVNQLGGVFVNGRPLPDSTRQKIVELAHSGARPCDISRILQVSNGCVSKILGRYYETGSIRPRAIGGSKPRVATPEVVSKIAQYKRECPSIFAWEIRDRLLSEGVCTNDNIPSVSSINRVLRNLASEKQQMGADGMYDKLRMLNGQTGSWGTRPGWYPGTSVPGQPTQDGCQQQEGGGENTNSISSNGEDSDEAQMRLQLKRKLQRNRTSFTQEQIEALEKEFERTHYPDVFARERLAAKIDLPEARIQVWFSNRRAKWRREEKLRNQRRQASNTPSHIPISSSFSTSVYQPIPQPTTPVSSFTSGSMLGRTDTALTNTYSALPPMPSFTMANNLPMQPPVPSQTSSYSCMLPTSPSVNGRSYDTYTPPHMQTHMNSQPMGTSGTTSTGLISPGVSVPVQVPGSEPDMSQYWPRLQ
Chain of Transcription factor Sp1 (Homo sapiens) (P08047 whole entry, looked up): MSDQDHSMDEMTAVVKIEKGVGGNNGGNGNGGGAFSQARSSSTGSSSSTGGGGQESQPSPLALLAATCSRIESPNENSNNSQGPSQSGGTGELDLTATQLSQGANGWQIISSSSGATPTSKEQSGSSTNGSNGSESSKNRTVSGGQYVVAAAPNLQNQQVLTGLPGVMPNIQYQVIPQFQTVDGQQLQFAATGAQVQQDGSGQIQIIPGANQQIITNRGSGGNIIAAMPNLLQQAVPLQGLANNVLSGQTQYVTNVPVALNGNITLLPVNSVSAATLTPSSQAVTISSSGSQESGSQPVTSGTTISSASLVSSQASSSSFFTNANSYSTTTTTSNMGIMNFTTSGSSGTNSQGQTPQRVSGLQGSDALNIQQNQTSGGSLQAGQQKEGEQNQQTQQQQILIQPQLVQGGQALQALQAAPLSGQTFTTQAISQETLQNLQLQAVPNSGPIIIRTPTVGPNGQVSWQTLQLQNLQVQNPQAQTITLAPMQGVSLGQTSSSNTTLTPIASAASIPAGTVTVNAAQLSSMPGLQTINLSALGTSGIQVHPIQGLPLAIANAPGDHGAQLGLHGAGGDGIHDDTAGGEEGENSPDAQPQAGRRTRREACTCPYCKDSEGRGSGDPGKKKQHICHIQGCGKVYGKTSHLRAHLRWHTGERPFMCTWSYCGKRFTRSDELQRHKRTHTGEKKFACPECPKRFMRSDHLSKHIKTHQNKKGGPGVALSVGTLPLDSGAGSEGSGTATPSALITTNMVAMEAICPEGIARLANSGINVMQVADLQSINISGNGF
Chain of Hypoxia-inducible factor 1-alpha (Homo sapiens) (Q16665 whole entry, looked up): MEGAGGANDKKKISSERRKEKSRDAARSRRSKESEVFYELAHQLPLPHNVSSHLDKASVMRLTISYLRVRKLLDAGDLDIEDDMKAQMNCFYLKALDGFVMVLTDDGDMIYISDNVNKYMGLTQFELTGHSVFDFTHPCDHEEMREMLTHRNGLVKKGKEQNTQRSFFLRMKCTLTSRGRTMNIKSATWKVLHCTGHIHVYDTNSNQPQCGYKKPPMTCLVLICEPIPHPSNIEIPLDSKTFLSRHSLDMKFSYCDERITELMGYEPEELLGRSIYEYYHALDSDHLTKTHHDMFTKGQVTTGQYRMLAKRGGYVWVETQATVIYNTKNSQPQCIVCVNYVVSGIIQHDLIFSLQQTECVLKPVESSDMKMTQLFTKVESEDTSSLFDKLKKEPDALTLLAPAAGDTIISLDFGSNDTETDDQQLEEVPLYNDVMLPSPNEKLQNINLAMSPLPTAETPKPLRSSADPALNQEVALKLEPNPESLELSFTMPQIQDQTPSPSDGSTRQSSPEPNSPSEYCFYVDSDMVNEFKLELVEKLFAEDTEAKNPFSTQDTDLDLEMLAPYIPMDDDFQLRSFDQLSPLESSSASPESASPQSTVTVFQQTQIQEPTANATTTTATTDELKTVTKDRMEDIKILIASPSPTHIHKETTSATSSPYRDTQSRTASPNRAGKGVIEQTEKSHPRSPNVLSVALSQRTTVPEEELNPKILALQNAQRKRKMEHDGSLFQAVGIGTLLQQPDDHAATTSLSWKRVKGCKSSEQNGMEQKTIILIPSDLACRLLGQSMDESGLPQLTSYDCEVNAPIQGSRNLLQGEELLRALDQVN
Chain of Signal transducer and activator of transcription 3 (Homo sapiens) (P40763 whole entry, looked up): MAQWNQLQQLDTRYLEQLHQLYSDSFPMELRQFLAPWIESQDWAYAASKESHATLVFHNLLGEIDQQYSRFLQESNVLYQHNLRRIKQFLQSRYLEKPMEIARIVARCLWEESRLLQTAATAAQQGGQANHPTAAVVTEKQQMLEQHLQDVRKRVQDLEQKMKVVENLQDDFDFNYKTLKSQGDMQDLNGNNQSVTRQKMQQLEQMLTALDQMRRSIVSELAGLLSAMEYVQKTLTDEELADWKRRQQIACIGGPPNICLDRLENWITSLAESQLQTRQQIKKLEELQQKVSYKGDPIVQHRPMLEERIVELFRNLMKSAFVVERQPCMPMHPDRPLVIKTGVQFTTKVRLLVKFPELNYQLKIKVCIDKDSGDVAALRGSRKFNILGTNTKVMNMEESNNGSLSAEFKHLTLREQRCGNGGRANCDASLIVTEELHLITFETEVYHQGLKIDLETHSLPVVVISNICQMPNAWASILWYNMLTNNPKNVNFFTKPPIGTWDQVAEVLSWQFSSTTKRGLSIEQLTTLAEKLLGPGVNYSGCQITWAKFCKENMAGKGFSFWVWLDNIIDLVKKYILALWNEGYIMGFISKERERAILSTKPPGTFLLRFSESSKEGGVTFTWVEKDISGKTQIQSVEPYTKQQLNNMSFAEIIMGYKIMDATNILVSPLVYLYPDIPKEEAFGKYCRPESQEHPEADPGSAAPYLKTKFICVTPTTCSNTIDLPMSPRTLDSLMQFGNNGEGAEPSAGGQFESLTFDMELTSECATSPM
Chain of Bile acid receptor (Homo sapiens) (Q96RI1 whole entry, looked up): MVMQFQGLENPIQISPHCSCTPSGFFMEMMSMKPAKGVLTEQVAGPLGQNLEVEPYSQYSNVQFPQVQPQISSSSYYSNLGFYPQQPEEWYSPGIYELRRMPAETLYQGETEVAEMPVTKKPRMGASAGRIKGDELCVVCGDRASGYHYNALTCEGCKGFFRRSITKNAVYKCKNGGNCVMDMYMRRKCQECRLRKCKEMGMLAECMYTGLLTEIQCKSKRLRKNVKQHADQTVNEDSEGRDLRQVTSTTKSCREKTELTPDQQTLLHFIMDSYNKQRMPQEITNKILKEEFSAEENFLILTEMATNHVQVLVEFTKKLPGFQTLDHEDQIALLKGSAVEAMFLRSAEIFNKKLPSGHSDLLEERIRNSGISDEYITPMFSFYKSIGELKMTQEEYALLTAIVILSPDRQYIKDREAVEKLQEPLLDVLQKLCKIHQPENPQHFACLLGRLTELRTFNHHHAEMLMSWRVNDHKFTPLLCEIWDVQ

As to `On1ccccc1=S`, the result in assay [1], in assay [2], in assay [3], in assay [4], in assay [5] and in assay [6] was inactive. Moreover, the result in assay [8], in assay [9], in [10], in assay [11], in [12] and in assay [13] was inactive. The call in assay [14], in assay [15], in [16], in assay [17], in assay [18] and in assay [19] was inactive. Also, the half-maximal activity concentration (AC50) in assay [7] was 26 µM (active).

Consider `O=C1CCCCCN1`, for which the call in assay [20], in [2], in assay [3], in assay [4], in [5] and in assay [6] was inactive. Further, the outcome in assay [8], in assay [9], in assay [10], in assay [11], in assay [12] and in assay [13] was inactive. For the same molecule, the outcome in [15], in assay [16], in assay [17], in assay [18] and in assay [19] was inactive.

In the case of `CCCCCCCCCCCCCCCO`, the half-maximal activity concentration (AC50) in assay [20] is 41.3 µM (active). Moreover, the outcome in [2], in [3], in assay [4], in assay [5], in assay [6] and in assay [8] was inactive. For the same molecule, the call in [10], in assay [11], in assay [12], in assay [13], in assay [15] and in [16] was inactive. In addition, the result in [17], in [18] and in assay [19] was inactive.

Turning to `O=C(OC[C@H]1O[C@@H](OC(=O)c2cc(O)c(O)c(OC(=O)c3cc(O)c(O)c(O)c3)c2)[C@H](OC(=O)c2cc(O)c(O)c(OC(=O)c3cc(O)c(O)c(O)c3)c2)[C@@H](OC(=O)c2cc(O)c(O)c(OC(=O)c3cc(O)c(O)c(O)c3)c2)[C@@H]1OC(=O)c1cc(O)c(O)c(OC(=O)c2cc(O)c(O)c(O)c2)c1)c1cc(O)c(O)c(OC(=O)c2cc(O)c(O)c(O)c2)c1`, the outcome in assay [1], in [2], in assay [3], in assay [4], in [6] and in assay [7] was inactive. Besides, the molecule was classed as inactive in assay [8], in [9], in assay [10], in [11], in assay [13] and in assay [14]. Further, the outcome in [15], in assay [16], in [17], in assay [18] and in assay [19] was inactive. Also, the AC50 in [5] is 6.05 µM (active).

(Values after PubChem BioAssay (EPA / NIEHS).)
